Coupling enz: qHTS Assay for Inhibitors of Fructose-1,6-bisphosphate Aldolase from Giardia Lamblia: Coupling assay counterscreen; AID 2472, 2010; actives 0.67% (n = 290,000); coupling enzyme system counterscreen, AmpLite Red fluorescence; activity change, negative = inhibition, % at 58.2 µM, hits read low; in the data active means activity change below about -30%
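Activity here indicates interference with the coupling reaction, not aldolase inhibition. Compounds at 57.5 uM final met coupling enzymes for 10 min at RT; substrate and AmpLite Red detection followed, with a 525/598 nm fluorescence read after 20 min.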
Tau FP inhib: qHTS for Inhibitors of Tau Fibril Formation, Fluorescence Polarization; Microtubule-associated protein tau (Homo sapiens), P10636; K18 P301L tau heparin fibrillization, Alexa594 FP, 6 h; Potency, µM (titrated, usually from 57.7 µM), for inactives: at the top dose activity, negative = inhibition, hits mostly inhibitors; actives 0.39% (n = 280,000); further: potency means the concentration at half of the fitted maximal effect; nearly all actives have a fitted effect of over 55% in size
Target sequence (P10636 561-689 P618L limits assumed): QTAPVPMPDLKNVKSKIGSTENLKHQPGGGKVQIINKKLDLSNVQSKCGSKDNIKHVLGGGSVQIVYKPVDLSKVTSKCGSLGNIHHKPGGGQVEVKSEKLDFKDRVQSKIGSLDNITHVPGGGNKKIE
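Recombinant K18 P301L […], labeled with Alexa 594 at 0.24 uM over 15 uM unlabeled; heparin inducer 20 uM final; 37 C, 6 hr; FP endpoint.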
Tau ThT inhib: qHTS for Inhibitors of Tau Fibril Formation, Thioflavin T Binding; recombinant tau K18 P301L, heparin-induced fibrillization, ThT fluorescence; Potency, µM (doses to about 57.4 µM), without a hit: at the top dose activity, negative = inhibition, hits mostly inhibitors; actives 2.1% (n = 270,000); AID 1460, 2008; further: potency means the concentration at half of the fitted maximal effect; nearly all actives have a fitted effect of over 55% in size
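Aggregation was driven by heparin (20 uM final) acting on recombinant tau […] bearing P301L in 100 mM sodium acetate pH 7; fibrils were detected with Thioflavin T.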
G9a block: qHTS Assay for Inhibitors of Histone Lysine Methyltransferase G9a. actives 8.8% (n = 350,000). AID 504332, 2011. Histone-lysine N-methyltransferase EHMT2 (Homo sapiens), Q96KQ7. G9a H3K9 monomethylation, AlphaScreen, 2 h. Potency, µM (titrated, usually from 102 µM), without a hit: top-dose activity, negative = inhibition, usual class: inhibitors; further: potency means the concentration at half of the fitted maximal effect; nearly all actives have a fitted effect of over 75% in size
Target sequence (Q96KQ7 913-1193 limits assumed): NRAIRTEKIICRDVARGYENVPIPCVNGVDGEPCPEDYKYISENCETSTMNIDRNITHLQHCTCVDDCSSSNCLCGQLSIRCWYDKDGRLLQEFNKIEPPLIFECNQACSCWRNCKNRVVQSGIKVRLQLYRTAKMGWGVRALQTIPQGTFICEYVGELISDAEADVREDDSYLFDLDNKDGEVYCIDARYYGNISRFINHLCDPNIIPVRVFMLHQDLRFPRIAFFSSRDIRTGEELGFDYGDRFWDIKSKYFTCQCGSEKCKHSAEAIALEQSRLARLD
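Methyltransferase reactions run at room temperature for 2 h (20 nM enzyme, 500 nM biotin-H3K9 peptide, 20 uM SAM) after a 15 min compound preincubation; product detected by AlphaScreen beads and anti-H3K9me1 antibody.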
Sfp inh: qHTS Assay for Inhibitors of Bacillus subtilis Sfp phosphopantetheinyl transferase (PPTase). Biochemical Sfp PPTase activity, qHTS. Potency, µM, inactives show largest response in the series, negative = inhibition, actives largely listed as inhibitors. actives 3.5% (n = 310,000);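 further: the enzyme is Sfp with the accession as filed and its product quenches rhodamine fluorescence; potency means the concentration at half of the fitted maximal effect; 0% = enzyme reaction without inhibitor and -100% = no enzyme wells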
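Reaction rates are the 30-min fluorescence difference (ex 525, em 598 nm) in wells containing 15 nM Sfp, 5 uM rhodamine-CoA and 12.5 uM BHQ-2-YbbR at pH 7.6 with 10 mM MgCl2.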
Tau fluor counter: Counterscreen qHTS for Inhibitors of Tau Fibril Formation, Fluorescence Polarization | tau K18 P301L Alexa594 fluorescence, heparin fibrillization | AID 1463, 2008 | Potency, µM (series often up to 57.7 µM), for inactives: at the highest dose activity change, negative = decrease | actives 0.93% (n = 280,000); further: potency means the concentration at half of the fitted maximal effect; nearly all actives have a fitted effect of over 55% in size
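Human tau K18 P301L (15 uM unlabeled, 0.24 uM Alexa 594-labeled) in 100 mM sodium acetate pH 7 with 20 uM heparin, 6 hr at 37 C. ThT 30 uM added, 1 hr ambient; Alexa 594 FP and total fluorescence read at 555/632 nm.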
Starred values were filed as active, the others as inactive; ? = inconclusive; . = no result shown; ! = a repeat was not active; [ ] = dose if it differs, or a comment. Rows were chosen to be rich in hits. Some 11% of all compounds tested hit in one or more screens of this group. Unless noted, the call rests on the fitted dose curve; in most records, active means well fitted curve in the direction sought with a large enough effect; inconclusive means small, poorly fitted or top-dose-only effect, or another doubt; inactive means no such curve, though single readings can be large; an effect the other way counts as inactive or inconclusive. Unless noted, on the % scale 0 is the no-effect control and ±100 the full control effect.

SMILES	Coupling enz	Tau FP inhib	Tau ThT inhib	G9a block	Sfp inh	Tau fluor counter
O=C(NC1CCCCCC1)C1c2ccccc2C(=O)N1C1CC1 (stereo not drawn)	-2.5	-5.7%	-3.5%	8.91µM*	13.0%	-7.5%
Cc1ccc(C2=Nc3ccccc3SC(c3cccc([N+](=O)[O-])c3)C2)cc1 (stereo not drawn)	-16.3	4.0%	?	44.7µM*	8.91µM*	-26.8%
COC(=O)c1ccc(CSc2nc(C)nc3sc(C)c(C)c23)o1	1.7	-3.8%	-17.4%	?	25.1µM*	-8.0%
CCCc1cc(=O)[nH]c(SCC(=O)N(Cc2ccccc2)C(C)C)n1	-1.0	1.9%	-7.5%	1µM*	9.9%	-1.5%
Cc1ccccc1NC(=O)C1CC(=O)n2ncnc2N1 (stereo not drawn)	-1.3	4.6%	.	44.7µM*	-19.3%	-8.5%
OCc1ccccc1N=c1ssnc1Cl	3.0	?	35.5µM*	-7.2%[2.33 µM]	8.91µM*	?
COc1ccc(S(=O)(=O)N2CCCCC2)cc1NC(=O)CCOc1cc(C)ccc1C	.	.	.	16.6%[2.33 µM]	.	.
CCc1ccccc1NC(=O)N1CCOc2ccccc21	.	-3.3%	2.1%	-21.3%[59 µM]	.	-1.4%
O=C1/C(=N/n2cnnc2)c2ccccc2N1Cc1ccccc1	0.0	-11.9%	?	?	44.7µM*	0.2%
Cc1ccc(-n2nc(-c3ccc(N)cc3)cc2N)cc1	2.2	16.6%	?	?	-19.8%	-19.8%
O=C(/C=C/c1ccco1)N/C(=C\c1ccco1)C(=O)NCCc1nc2ccccc2[nH]1	-1.0	-2.7%	?	44.7µM*	50.1µM*	-3.2%
COc1ccc(OC)c(NC(=O)c2cccn2-c2nnc(N3CCCCC3)s2)c1	.	9.1%	-17.2%	-31.3%[59 µM]	.	-26.5%
CCN(CC)S(=O)(=O)c1ccc(N2CCOCC2)c(NC(=O)C(=O)c2c(-c3ccccc3)cc3ccccn23)c1	-1.3	-6.0%	?	35.5µM*	1.1%	-26.1%
Cc1nc(-c2ccc(S(=O)(=O)N3CCN(c4ccccc4F)CC3)cc2)co1	.	1.8%	-11.5%	-30.6%[59 µM]	.	?
C=CCc1cc(Cl)ccc1OCCNCCN1CCOCC1	5.2	-5.0%	-11.3%	10µM*	?	-12.3%
O=C(O)CCCNc1n[nH]c(=O)[nH]c1=O	-1.9	-4.3%	5.6%	14.1µM*	-11.3%	5.1%
Cc1ccc(NNS(=O)(=O)c2ccc(C)cc2)cc1	.	?	20µM*	0.794µM*	39.8µM*	-16.3%
CCOc1ccc2c(c1)n(CO)c(=S)n2CO	1.6	2.9%	-4.7%	2.24µM*	0.6%	0.6%
CCS(=O)(=O)N1CCC(NC(=O)C(Cc2cccc(OC)c2OC)NC(C)=O)CC1 (stereo not drawn)	-2.9	.	.	.	11.6%	.
S=C(NCc1cccs1)Nc1cccc2ccccc12	-2.6	-2.8%	-3.3%	-39.8%	17.2%	-5.5%
CCOC(=O)C(=CNc1cc(OC)ccc1-n1cccc1)C(=O)OCC	3.4	-1.7%	-9.4%	12.4%[59 µM]	11.8%	-13.5%
CC1CC(C)(C)NC(=S)N1CCC(=O)NCc1ccc(Cl)cc1 (stereo not drawn)	1.8	-4.1%	-3.4%	4.1%	14.5%	-7.4%
CCN(CC)S(=O)(=O)c1ccc(N2CCOCC2)c(NC(=O)CN2C(=O)NC(C)(c3ccccc3)C2=O)c1 (stereo not drawn)	.	.	.	15.8µM*	.	.
COc1ccc(S(=O)(=O)/N=C2/C=CC(=O)C(C)=C2C)cc1	-11.4	7.9%	?	?	79.4µM*	-21.5%
Cc1ccc(-c2ccccc2)n1-c1ccc(C(=O)O)cc1	17.4	0.4%	?	10µM*	70.8µM*	-5.0%
SMILES	Coupling enz	Tau FP inhib	Tau ThT inhib	G9a block	Sfp inh	Tau fluor counter
CCCCNC(=O)CSc1nc2cc3c(cc2c(=O)n1CCCC(=O)NCc1ccc2c(c1)OCO2)OCO3	.	?	13.9%	20.1%[59 µM]	.	-0.5%
O=C1Nc2ccc(F)cc2C12Nc1ccccc1-c1nnc(SCc3ccccc3Cl)nc1O2 (stereo not drawn)	-8.0	?	28.2µM*	?	-3.1%	?
CCOc1ccc(C(=O)Nc2ccccc2OCc2cc(=O)n3ccccc3n2)cc1	.	-4.4%	4.1%	-6.8%[59 µM]	.	-6.4%
CCn1c2ccccc2c2cc(NC(=O)c3cc(OC)c(OC)c(OC)c3)ccc21	0.3	7.5%	?	21.5%	16.7%	?
CCN(CC)S(=O)(=O)c1cccc(NC(=O)C(=O)c2c(-c3ccccc3)cc3ccccn23)c1	2.4	-5.6%	-16.7%	-11.7%[59 µM]	10.7%	?
C/C=C(/C)C(=O)Nc1cccc(C2=NOC3(C2)C[C@@H](C(N)=O)N(C(=O)c2ccc(OC)cc2)C3)c1 (stereo partly drawn)	0.6	5.0%	19.1%	-0.4%[59 µM]	4.9%	23.1%
Nc1nc(-c2ccc([N+](=O)[O-])cc2)cs1	0.8	4.9%	?	50.1µM*	9.1%	-19.7%
C[C@](N)(C(=O)O)c1ccc(-c2nn[nH]n2)cc1	-4.8	2.0%	-4.0%	.	28.2µM*	2.2%
Cc1ccc(N(C)S(=O)(=O)c2cccc(C(=O)NC3=NCCS3)c2)cc1	4.4	-4.1%	-2.5%	-31.8%[59 µM]	8.4%	-22.8%
Nc1cc2c(cc1[N+](=O)[O-])OCO2	-15.9	-2.1%	?	50.1µM*	2.4%	-14.8%
CC(=O)Nc1ccc(C(=O)NNS(=O)(=O)c2ccc(C)cc2)cc1	0.7	1.1%	7.8%	20µM*	-7.5%	11.5%
COc1ccc(N2C(=O)CC(NC3CC3)C2=O)cc1 (stereo not drawn)	-0.5	5.4%	-8.9%	12.9%[12.7 µM]	-6.9%	9.6%
O=C(Nc1cccc(C(F)(F)F)c1)N1CCN(C(=O)Nc2cccc(C(F)(F)F)c2)CC1	0.0	-2.9%	-4.0%	9.4%[59 µM]	1.8%	3.8%
CCN(CC)CCNc1nc(-c2cccs2)c(CC(=O)O)s1	2.8	1.6%	-14.3%	8.91µM*	56.2µM*	-2.4%
Cc1ccc(S(=O)(=O)N(CC(=O)NCCSc2ccccn2)c2cc(C)cc(C)c2)cc1	.	4.7%	-10.9%	-1.4%	16.1%	-7.6%
Fc1ccccc1NC(=S)Nn1cnnc1	.	.	.	3.98µM*	17.8µM*	.
CCOC(=O)NC(=O)CSc1nc(-c2ccc(C)c(C)c2)cn1-c1ccccc1	3.3	0.4%	?	7.94µM*	-14.4%	-17.3%
O=C(NCCCN1CCCC1)Nc1ccccc1[N+](=O)[O-]	3.1	.	.	?	9.2%	.
O=C(COc1ccccc1F)Nc1ccc2oc(-c3cccc(Cl)c3)nc2c1	.	-15.9%	?	19.6%[59 µM]	.	-27.6%
O=C(Nc1nc(COc2ccccc2)cs1)C12CC3CC(CC(C3)C1)C2	-3.8	2.9%	-17.6%	44.7µM*	28.5%	-27.0%

Source: PubChem BioAssay (National Center for Advancing Translational Sciences (NCATS))
